# Reference: the supplement of paper PMC8728848
# About 410 targets per protein were measured; listed, in parts, are those with the strongest signals and a random draw of the rest.
# Key:
# Test in all cases: glycan array binding signal (z-score within array); higher = stronger binding
# Details in all cases: glycan notation: IUPAC condensed, linker removed
# [1] = target: Fuc(a1-2)Gal(b1-3)[Fuc(a1-4)]GlcNAc
# Summary of the method: (§1)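 Arrays were curated from the Consortium for Functional Glycomics database, 3228 in total, and kept only where the protein sequence was available. Binding is expressed as a within-array Z-score. This score was averaged across arrays of the same protein sequence at different concentrations or buffers and across linkers, and negative values can be read as non-binding.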
# [2] = target: Fuc(a1-2)Gal(b1-3)[Fuc(a1-4)]GlcNAc(b1-3)[Fuc(a1-3)[Gal(b1-4)]GlcNAc(b1-6)]Gal(b1-4)Glc
# Summary of the method: as §1
# [3] = target: Fuc(a1-2)Gal(b1-4)Fuc(a1-3)]GlcNAc(b1-2)Man(a1-3)[Fuc(a1-2)Gal(b1-4)[Fuc(a1-3)]GlcNAc(b1-2)Man(a1-6)]Man(b1-4)GlcNAc(b1-4)GlcNAc
# Summary of the method: as §1
# [4] = target: Fuc(a1-2)Gal(b1-4)GlcNAc
# Summary of the method: as §1
# [5] = target: Fuc(a1-2)Gal(b1-4)GlcNAc(b1-6)GalNAc
# Summary of the method: as §1
# [6] = target: Fuc(a1-2)Gal(b1-4)[Fuc(a1-3)]GlcNAc(b1-3)GalNAc
# Summary of the method: as §1
# [7] = target: Fuc(a1-2)Gal6S(b1-3)GlcNAc6S
# Summary of the method: as §1
# [8] = target: Fuc(a1-2)[Gal(a1-3)]Gal(b1-3)GlcNAc
# Summary of the method: as §1
# [9] = target: Fuc(a1-2)[Gal(a1-3)]Gal(b1-4)[Fuc(a1-3)]Glc
# Summary of the method: as §1
# [10] = target: Fuc(a1-2)[GalNAc(a1-3)]Gal(b1-3)GalNAc(b1-3)Gal(a1-4)Gal(b1-4)Glc
# Summary of the method: as §1
# [11] = target: Fuc(a1-2)[GalNAc(a1-3)]Gal(b1-4)GlcNAc(b1-2)Man(a1-3)[Fuc(a1-2)[GalNAc(a1-3)]Gal(b1-4)GlcNAc(b1-2)Man(a1-6)]Man(b1-4)GlcNAc(b1-4)[Fuc(a1-6)]GlcNAc
# Summary of the method: as §1
# [12] = target: Fuc(a1-2)[GalNAc(a1-3)]Gal(b1-4)GlcNAc(b1-3)Gal(b1-4)GlcNAc
# Summary of the method: as §1
# [13] = target: Fuc(a1-2)[GalNAc(a1-3)]Gal(b1-4)[Fuc(a1-3)]GlcNAc(b1-3)GalNAc
# Summary of the method: as §1
# [14] = target: Fuc(a1-3)[Gal(b1-4)]GlcNAc(b1-2)Man
# Summary of the method: as §1
# [15] = target: Fuc(a1-3)[Gal(b1-4)]GlcNAc(b1-3)GalNAc
# Summary of the method: as §1
# [16] = target: Fuc(a1-3)[Gal(b1-4)]GlcNAc(b1-6)GalNAc
# Summary of the method: as §1
# [17] = target: Gal(a1-3)Gal(b1-3)[Fuc(a1-4)]GlcNAc(b1-2)Man(a1-3)[Gal(a1-3)Gal(b1-3)[Fuc(a1-4)]GlcNAc(b1-2)Man(a1-6)]Man(b1-4)GlcNAc(b1-4)GlcNAc
# Summary of the method: as §1
# [18] = target: Gal(a1-4)GlcNAc
# Summary of the method: as §1
# [19] = target: Gal(b1-3)[Neu5Ac(a2-6)]GlcNAc(b1-4)Gal(b1-4)Glc
# Summary of the method: as §1
# [20] = target: Gal(b1-4)Glc6S
# Summary of the method: as §1
# [21] = target: Gal(b1-4)GlcNAc(b1-3)Gal(b1-3)GalNAc
# Summary of the method: as §1
# [22] = target: Gal(b1-4)GlcNAc(b1-3)Gal(b1-3)GlcNAc
# Summary of the method: as §1
# [23] = target: Gal(b1-4)GlcNAc(b1-3)Gal(b1-4)GlcNAc
# Summary of the method: as §1
# [24] = target: Gal(b1-4)GlcNAc(b1-3)GalNAc
# Summary of the method: as §1
# [25] = target: Gal(b1-4)GlcNAc(b1-3)[Fuc(a1-3)GlcNAc(b1-6)]Gal(b1-4)Glc
# Summary of the method: as §1
# [26] = target: Gal(b1-4)GlcNAc(b1-3)[GlcNAc(b1-6)]Gal(b1-4)GlcNAc
# Summary of the method: as §1
# [27] = target: Gal3S(b1-3)GlcNAc
# Summary of the method: as §1
# [28] = target: Gal3S(b1-3)[Fuc(a1-4)]GlcNAc
# Summary of the method: as §1
# [29] = target: Gal3S6S(b1-4)GlcNAc6S
# Summary of the method: as §1
# [30] = target: Gal4S(b1-4)GlcNAc
# Summary of the method: as §1
# [31] = target: Gal6S(b1-4)GlcNAc6S
# Summary of the method: as §1
# [32] = target: GalNAc(b1-3)Gal(a1-4)Gal(b1-4)GlcNAc(b1-3)Gal(b1-4)Glc
# Summary of the method: as §1
# [33] = target: GalNAc4S6S(b1-4)GlcNAc
# Summary of the method: as §1
# [34] = target: Glc(b1-4)Glc
# Summary of the method: as §1
# [35] = target: GlcA(b1-6)Gal
# Summary of the method: as §1
# [36] = target: GlcNAc(a1-4)Gal(b1-4)GalNAc
# Summary of the method: as §1
# [37] = target: GlcNAc(b1-2)[GlcNAc(b1-6)]Man(a1-6)[GlcNAc(b1-2)Man(a1-3)]Man(b1-4)GlcNAc(b1-4)GlcNAc
# Summary of the method: as §1
# [38] = target: GlcNAc(b1-2)[GlcNAc(b1-6)]Man(a1-6)[GlcNAc(b1-4)][GlcNAc(b1-2)Man(a1-3)]Man(b1-4)GlcNAc(b1-4)GlcNAc
# Summary of the method: as §1
# [39] = target: GlcNAc(b1-4)GlcNAc(b1-4)GlcNAc(b1-4)GlcNAc(b1-4)GlcNAc(b1-4)GlcNAc
# Summary of the method: as §1
# [40] = target: Kdn(a2-3)Gal(b1-3)GalNAc
# Summary of the method: as §1
# [41] = target: Man(a1-2)Man(a1-3)[Man(a1-6)]Man(a1-6)[Man(a1-2)Man(a1-3)]Man(b1-4)GlcNAc(b1-4)GlcNAc
# Summary of the method: as §1
# [42] = target: Neu5Ac(a2-3)Gal(b1-3)GlcNAc6S
# Summary of the method: as §1
# [43] = target: Neu5Ac(a2-3)Gal(b1-3)[GlcNAc(b1-6)]GalNAc
# Summary of the method: as §1
# [44] = target: Neu5Ac(a2-3)Gal(b1-3)[Neu5Ac(a2-6)]GlcNAc(b1-3)[Fuc(a1-3)[Gal(b1-4)]GlcNAc(b1-6)]Gal(b1-4)Glc
# Summary of the method: as §1
# [45] = target: Neu5Ac(a2-3)Gal(b1-4)Glc
# Summary of the method: as §1
# [46] = target: Neu5Ac(a2-3)Gal(b1-4)GlcNAc(b1-2)Man
# Summary of the method: as §1
# [47] = target: Neu5Ac(a2-3)Gal(b1-4)GlcNAc(b1-3)Gal(b1-4)GlcNAc(b1-2)Man(a1-3)[Neu5Ac(a2-3)Gal(b1-4)GlcNAc(b1-3)Gal(b1-4)GlcNAc(b1-2)Man(a1-6)]Man(b1-4)GlcNAc(b1-4)GlcNAc
# Summary of the method: as §1
# [48] = target: Neu5Ac(a2-3)Gal(b1-4)GlcNAc(b1-3)Gal(b1-4)GlcNAc(b1-3)Gal(b1-4)GlcNAc(b1-2)Man(a1-3)[Neu5Ac(a2-3)Gal(b1-4)GlcNAc(b1-3)Gal(b1-4)GlcNAc(b1-3)Gal(b1-4)GlcNAc(b1-2)Man(a1-6)]GalNAc
# Summary of the method: as §1
# [49] = target: Neu5Ac(a2-3)Gal(b1-4)GlcNAc(b1-3)[Neu5Ac(a2-3)Gal(b1-4)GlcNAc(b1-6)]GalNAc
# Summary of the method: as §1
# [50] = target: Neu5Ac(a2-3)Gal(b1-4)[Fuc(a1-3)]GlcNAc(b1-2)Man
# Summary of the method: as §1
# [51] = target: Neu5Ac(a2-6)Gal(b1-4)GlcNAc(b1-2)Man(a1-3)[GlcNAc(b1-2)Man(a1-6)]Man(b1-4)GlcNAc(b1-4)GlcNAc
# Summary of the method: as §1
# [52] = target: Neu5Ac(a2-6)Gal(b1-4)GlcNAc(b1-2)Man(a1-3)[Neu5Ac(a2-3)Gal(b1-4)GlcNAc(b1-2)Man(a1-6)]Man(b1-4)GlcNAc(b1-4)GlcNAc
# Summary of the method: as §1
# [53] = target: Neu5Ac(a2-6)Gal(b1-4)GlcNAc(b1-2)Man(a1-3)[Neu5Ac(a2-6)Gal(b1-4)GlcNAc(b1-2)Man(a1-6)]Man(b1-4)GlcNAc(b1-4)[Fuc(a1-6)]GlcNAc
# Summary of the method: as §1
# [54] = target: Neu5Ac(a2-6)Gal(b1-4)GlcNAc6S
# Summary of the method: as §1
# [55] = target: Neu5Ac(a2-6)GlcNAc(b1-4)GlcNAc(b1-4)GlcNAc
# Summary of the method: as §1
# [56] = target: Neu5Ac(a2-8)Neu5Gc(a2-3)Gal(b1-4)GlcNAc
# Summary of the method: as §1
# [57] = target: Neu5Ac9Ac(a2-3)Gal(b1-4)GlcNAc
# Summary of the method: as §1
# [58] = target: Neu5Ac9Ac(a2-6)Gal(b1-4)GlcNAc
# Summary of the method: as §1
# [59] = target: Neu5Gc(a2-3)Gal(b1-4)GlcNAc
# Summary of the method: as §1
binder,measurement,setting,value
Epa2 (Candida glabrata) (protein) MGSSHHHHHHSSGLVPRGSHMASSKDPTSFPMGCSPQVLKTQPGLAVKLYSYGHPVPGCAYNTYQYPDFPRSGYKKERKLADITGVNGRIDIDLKPNDPCRVLSGNLPSNYNYQNTLTYTNFTMILYGYFQPKVTGYHTFNLEADDLLFMNLGAGNAFDCCRAESTLDNFGNYQSYSIWGTDKATADLTVFLVSGIYYPIRLFYVNRDNNAVLDFSFSTEFNKEIIHDFTSYFFSASDEEQCPGNI,glycan array binding signal (z-score),[1],0.672
same,glycan array binding signal (z-score),[2],0.365
same,glycan array binding signal (z-score),[3],0.533
same,glycan array binding signal (z-score),[4],-0.046
same,glycan array binding signal (z-score),[5],2.02
same,glycan array binding signal (z-score),[6],4.06
same,glycan array binding signal (z-score),[7],1.81
same,glycan array binding signal (z-score),[8],-0.553
same,glycan array binding signal (z-score),[9],-0.56
same,glycan array binding signal (z-score),[10],-0.252
same,glycan array binding signal (z-score),[11],-0.26
same,glycan array binding signal (z-score),[12],-0.172
same,glycan array binding signal (z-score),[13],4.26
same,glycan array binding signal (z-score),[14],-1.15
same,glycan array binding signal (z-score),[15],0.659
same,glycan array binding signal (z-score),[16],2.23
same,glycan array binding signal (z-score),[17],-0.479
same,glycan array binding signal (z-score),[18],2.5
same,glycan array binding signal (z-score),[19],0.015
same,glycan array binding signal (z-score),[20],-0.198
same,glycan array binding signal (z-score),[21],0.503
same,glycan array binding signal (z-score),[22],-0.725
same,glycan array binding signal (z-score),[23],-0.158
same,glycan array binding signal (z-score),[24],-0.071
same,glycan array binding signal (z-score),[25],0.111
same,glycan array binding signal (z-score),[26],-1.09
same,glycan array binding signal (z-score),[27],-0.16
same,glycan array binding signal (z-score),[28],0.641
same,glycan array binding signal (z-score),[29],2.14
same,glycan array binding signal (z-score),[30],-0.316
same,glycan array binding signal (z-score),[31],2.81
same,glycan array binding signal (z-score),[32],1.03
same,glycan array binding signal (z-score),[33],0.176
same,glycan array binding signal (z-score),[34],0.058
same,glycan array binding signal (z-score),[35],0.586
same,glycan array binding signal (z-score),[36],-0.65
same,glycan array binding signal (z-score),[37],-0.896
same,glycan array binding signal (z-score),[38],-0.884
same,glycan array binding signal (z-score),[39],-0.072
same,glycan array binding signal (z-score),[40],2.25
same,glycan array binding signal (z-score),[41],-1.18
same,glycan array binding signal (z-score),[42],0.604
same,glycan array binding signal (z-score),[43],-0.044
same,glycan array binding signal (z-score),[44],0.369
same,glycan array binding signal (z-score),[45],0.776
same,glycan array binding signal (z-score),[46],3.5
same,glycan array binding signal (z-score),[47],0.377
same,glycan array binding signal (z-score),[48],2.23
same,glycan array binding signal (z-score),[49],3.03
same,glycan array binding signal (z-score),[50],-0.325
same,glycan array binding signal (z-score),[51],-0.681
same,glycan array binding signal (z-score),[52],-0.821
same,glycan array binding signal (z-score),[53],-0.149
same,glycan array binding signal (z-score),[54],-0.614
same,glycan array binding signal (z-score),[55],-0.626
same,glycan array binding signal (z-score),[56],-1.11
same,glycan array binding signal (z-score),[57],-0.074
same,glycan array binding signal (z-score),[58],-0.169
same,glycan array binding signal (z-score),[59],-0.248
